From PubChem BioAssay
Most compounds without a hit are left out; they make up all but 3% or so of the library.
TRb SRC2 PPI: disrupts binding of human TR beta to SRC2. P10828. TRbeta-SRC2 peptide binding, fluorescence polarization; receptor liganded with 1 µM T3. Potency, µM (highest dose often 106 µM), for the others: top-dose activity change, negative = inhibition, most hits filed as inhibitors. 280,000 compounds, 0.065% hits. AID 1469;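 also: plate controls were bound peptide for no effect and peptide without receptor for full effect; nearly all actives have a fitted effect of over 50% in size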
Target sequence (P10828 whole entry, looked up): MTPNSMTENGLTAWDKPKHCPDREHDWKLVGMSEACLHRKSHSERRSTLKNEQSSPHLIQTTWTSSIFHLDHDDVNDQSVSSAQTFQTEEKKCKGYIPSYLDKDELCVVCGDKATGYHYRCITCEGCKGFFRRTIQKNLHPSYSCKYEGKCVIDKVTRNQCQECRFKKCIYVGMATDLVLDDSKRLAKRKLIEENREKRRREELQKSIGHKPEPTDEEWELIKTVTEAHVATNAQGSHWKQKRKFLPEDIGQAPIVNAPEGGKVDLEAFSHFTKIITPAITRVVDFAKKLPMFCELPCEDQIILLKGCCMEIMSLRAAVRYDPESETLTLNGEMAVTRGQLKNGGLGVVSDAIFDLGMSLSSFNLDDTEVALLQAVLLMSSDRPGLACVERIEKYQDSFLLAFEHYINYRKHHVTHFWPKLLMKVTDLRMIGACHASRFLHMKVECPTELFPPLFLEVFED
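Quantitative HTS by FP: 0.6 uM TRb LBD, 20 nM labeled SRC2 20-mer, 1 uM T3, 5% DMSO; 5 hr ambient incubation; % activity per concentration and potencies from concentration series.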
Tau FP inhib: blocks human tau fibril formation measured by polarization; Potency, µM (top dose mostly 57.7 µM), without a hit: at the top dose activity, negative = inhibition, hits mostly inhibitors; 280,000 compounds, 0.39% hits; K18 P301L tau heparin fibrillization, Alexa594 FP, 6 h; also: nearly all actives have a fitted effect of over 55% in size
Target sequence (P10636 561-689 P618L limits assumed): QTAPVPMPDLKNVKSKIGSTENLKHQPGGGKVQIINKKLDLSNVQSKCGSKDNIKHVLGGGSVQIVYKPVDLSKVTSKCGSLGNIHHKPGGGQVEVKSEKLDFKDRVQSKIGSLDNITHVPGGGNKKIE
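Human tau K18 […] P301L fragment, 15 uM unlabeled plus 0.24 uM Alexa 594-labeled tau (final), with compound and 20 uM heparin in 100 mM sodium acetate pH 7; 6 hr at 37 C, then Alexa 594 FP read.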
TR SRC2 fluor cs: alters Texas Red total fluorescence, flagging assay interference | TRb/SRC2 Texas Red total fluorescence interference | Potency, µM (top dose mostly 106 µM), for the others: at the top dose fluorescence change, negative = quenching | 280,000 compounds, 0.29% hits | AID 1479; active = well fitted curve in either direction with a large enough effect; inconclusive = small, poorly fitted or top-dose-only effect
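Human TRb ligand-binding domain at 0.6 uM with 20 nM Texas Red SRC2 peptide in Tris buffer containing 1 uM T3 and 5% DMSO, incubated with compound 5 h at ambient temperature. Total fluorescence (555/632 nm) calculated as parallel + 2 × perpendicular.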
Tau ThT inhib: inhibitors of human tau fibril formation, thioflavin T binding; P10636; recombinant tau K18 P301L, heparin-induced fibrillization, ThT fluorescence; Potency, µM (series often up to 57.4 µM), for the others: top-dose activity, negative = inhibition, hits mostly inhibitors; 270,000 compounds, 2.1% hits; AID 1460; also: nearly all actives have a fitted effect of over 55% in size
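Aggregation was driven by heparin (20 uM final) acting on recombinant tau […] bearing P301L in 100 mM sodium acetate pH 7; fibrils were detected with Thioflavin T.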
Tau fluor counter: counter-screen for tau fibril formation inhibitors. tau K18 P301L (four-repeat tau fragment) Alexa594 fluorescence, heparin fibrillization. Potency, µM (top dose mostly 57.7 µM), without a hit: top-dose activity change, negative = decrease. 280,000 compounds, 0.93% hits. AID 1463; also: nearly all actives have a fitted effect of over 55% in size
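Human K18 P301L tau (15 uM unlabeled plus 0.24 uM Alexa 594-labeled, final) in 100 mM sodium acetate pH 7 was mixed with compound and 20 uM heparin and incubated 6 hr at 37 C.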
An asterisk follows results filed as active; ? = inconclusive; · = no result given; [ ] = dose if it differs, or a comment. Unless noted, calls follow the shape of the dose curve; as a rule, active = well fitted curve in the direction sought with a large enough effect; inconclusive = small, poorly fitted or top-dose-only effect, or another doubt; inactive = no such curve, though single readings can be large; an effect the other way counts as inactive or inconclusive. Unless noted, % is scaled to controls: 0 for no effect and ±100 for the full control effect; potency is read from the fitted curve at half-maximal effect.

SMILES | TRb SRC2 PPI | Tau FP inhib | TR SRC2 fluor cs | Tau ThT inhib | Tau fluor counter
CN(C)c1ccc(/C=C2/C(=O)N(c3ccc([N+](=O)[O-])cc3)N=C2N2CCOCC2)cc1 | ? | -6% | -5% | 16µM* | ?
COc1ccc(N=C2SCC(c3ccc([N+](=O)[O-])cc3)=NN2CCO)cc1 | 8% | 14% | -4% | 11µM* | ?
CCOC(=O)C1=C(C)N[C@@]2(O)c3ccccc3C(=O)[C@@]12O | 2% | ? | 2% | 3.5µM* | -11%
Cc1ccc(S(=O)(=O)c2cn(CC(=O)Nc3ccc(F)cc3)c3cc4c(cc3c2=O)OCO4)cc1 | 1% | -17% | 0% | 16% | -14%
COc1ccccc1CNS(=O)(=O)c1ccc2c(c1)CC(C)N2C(=O)C1CCC1 (stereo not given) | -10% | 10% | 22µM*[quencher] | -5% | 0%
Oc1ccc(N=Nc2n[nH]c(-c3ccc(Br)cc3)n2)cc1 | -1% | -15% | -9% | 2.2µM* | ?
CC(=O)OCCCNc1cc(Sc2ccc(C)cc2)c2nonc2c1[N+](=O)[O-] | -4% | -8% | 4% | ? | ?
CCCCN(C)CCNC(=O)c1ccc2c(=O)n(CCc3ccccc3)c(=O)[nH]c2c1 | -2% | -10% | -1% | -7% | -26%
COc1ccc(NC(=O)C2(S(=O)(=O)c3ccc(C)cc3)CC2)c(OC)c1 | 8% | 4% | 8% | -10% | -28%
COc1ccc(C(=O)ON=C2C=C(C)C(=O)C(C)=C2)cc1 | 5% | 0% | -1% | 2% | -1%
COC(=O)C1=CN(c2cccc(C)c2)C=C(C(=O)OC)C1c1cc(OC)c(O)c([N+](=O)[O-])c1 | 0% | 13% | -3% | 16µM* | ?
CC(C)c1ccc(Nc2cc(C(=O)NCCCN(C)Cc3ccccc3)c3ccccc3n2)cc1 | -6% | -6% | 2% | 6% | ?
CCOc1ccc(NC(=O)CSc2ncc3c(n2)-c2ccccc2N(C)S3(=O)=O)cc1 | 4% | ? | 0% | 10% | -8%
CCOC(=O)c1c(C)oc2nc(C)nc(NCCCN3CCN(c4cccc(C)c4)C(C)C3)c12 (stereo not given) | -10% | 2% | 45µM*[quencher] | ? | -5%
COc1cccc(Cn2c(CNS(=O)(=O)c3ccc(F)c(Cl)c3)nc3cccnc32)c1 | -2% | 5% | 0% | -6% | -21%
Cc1ccc(N(C)C(=O)CC(C)S(=O)(=O)c2ccc3c(c2)NC(=O)CO3)cc1 (stereo not given) | -10% | -1% | 13µM*[quencher] | 6% | 5%
Oc1ccc2ccccc2c1N=Nc1ccccn1 | 4% | 4% | -14% | 5µM* | ?
COCCOC(=O)C1=C(C)NC(=O)NC1c1cn(-c2ccccc2)nc1-c1ccccc1 (stereo not given) | -4% | 1% | -2% | 1% | 0%
Oc1ccc(N=Nc2nc(-c3ccccc3)c(-c3ccccc3)[nH]2)cc1 | 11% | ? | -4% | 4.5µM* | 11µM*[quencher]
Cc1nc2nc(SCC(=O)N(C)Cc3ccccc3)nn2c(C)c1Cc1ccccc1Cl | 2% | 1% | -1% | ? | -17%
O=C(/C=C/c1ccc(Cl)cc1Cl)n1cccn1 | -9% | ? | -2% | 7.9µM* | -7%
CC(C)OCCCNC(=O)c1ccc(-n2c(-c3ccccc3)cc3c2CCCC3)cc1 | -7% | 14µM* | -1% | -9% | ?
Cc1cc(O)c(C(C)C)cc1N=Cc1ccccc1O | ? | 8.9µM* | -25% | 3.5µM* | ?
CCCN(CCC)S(=O)(=O)c1ccc(NC(=O)c2cc(C(=O)OC)cc([N+](=O)[O-])c2)cc1 | -5% | 13% | 0% | -3% | 8.9µM*[quencher]
CC1CCCN(c2csc3ccccc3c2=O)C1 (stereo not given) | 6% | 6% | 0% | ? | -20%
SMILES | TRb SRC2 PPI | Tau FP inhib | TR SRC2 fluor cs | Tau ThT inhib | Tau fluor counter
Cc1[nH]c(C(=O)N/N=C/c2ccc(N(C)C)cc2)c(C)c1C(=O)N/N=C/c1ccc(N(C)C)cc1 | 2% | 0% | -1% | 2.2µM* | ?
Cc1cc(C)c(NC(=O)C2CCN(C(=O)N3CC(C)Oc4ccc(Cl)cc43)CC2)c(C)c1 (stereo not given) | -3% | 1% | -17% | -17% | -4%
CC(=O)Nc1ccc(Nc2cc(C)nc3c(-c4ccccc4)c(C)nn23)cc1 | 10% | 4% | 5% | ? | 14µM*[quencher]
COc1ccc(CNC(=O)Cc2c(C)c3c(cc(C)c4c(C)coc43)oc2=O)cc1 | 10% | -3% | -1% | -5% | 0%
COc1ccc(/C=N/NC(=O)c2nn(-c3ccc(Cl)cc3)c(=O)c3c(N)scc23)cc1 | -2% | ? | -18% | 10µM* | ?
COc1ccc2nc(NC(=O)c3nc(S(=O)(=O)Cc4ccc(C)cc4)ncc3Cl)sc2c1 | -4% | -7% | -1% | 5.6µM* | ?
Nc1ccc(N2CCCCCC2)cc1 | 45µM* | 14µM* | 25% | 7.1µM* | ?
O=C(Nc1ccccc1)Nc1ccc2snnc2c1 | 14% | ? | -3% | ? | ?
CC1CCN(C(=O)Cn2cc(SCC(=O)NCc3ccccc3Cl)c3ccccc32)CC1 | -10% | 1% | -1% | -5% | -8%
CCN1CCc2nc3sc(C(=O)c4ccc(F)cc4)c(N)c3cc2C1 | 2% | 2% | -1% | ? | -24%
COc1cccc(C2=Nn3c(nnc3-c3cc(OC)ccc3OC)SC2)c1 | -2% | · | -2% | · | ·
O=C(COC(=O)c1cn(-c2ccccc2)nc1-c1ccccc1)Nc1ncc(Cl)cc1Cl | -7% | -8% | -3% | -4% | ?
CCCC(=O)OCCNc1cc(SCCC(=O)OC)c2nonc2c1[N+](=O)[O-] | 0% | -2% | -8% | -1% | -6%
CC(=O)Nc1ccc2nc(NC(=O)c3cccs3)sc2c1 | 4% | -4% | -3% | · | -6%
O=C(CC1SC2=NCCN2C1=O)Nc1ccc(Br)cc1 (stereo not given) | -15% | -12% | -4% | -7% | -3%
COC(=O)C(=Cc1ccccc1[N+](=O)[O-])C(=O)OC | 4% | ? | -3% | 25µM* | -27%
